Some of the results follow. Results filed as inconclusive are left out. Calls of active or inactive are those of the source. Calls come from the whole dose curve; as a rule, active = well fitted inhibition curve with a large enough effect; inconclusive = small, poorly fitted or top-dose-only effect; inactive = flat fitted curve, though single readings scatter.
Each compound was assayed against Fructose-bisphosphate aldolase (Giardia intestinalis (strain ATCC 50803 / WB clone C6)) (UniProt A8B2U2) (assay: qHTS Assay for Inhibitors of Fructose-1,6-bisphosphate Aldolase from Giardia Lamblia: Primary screen confirmation (AID 2787;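 note: aldolase product measured through coupled diaphorase step turning resazurin into fluorescent resorufin; nearly all actives have a fitted effect of over 45% in size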)). Settings: purified Giardia aldolase enzyme activity; series mostly up to 57.5 µM.
Sequence of Fructose-bisphosphate aldolase (Giardia intestinalis (strain ATCC 50803 / WB clone C6)) (A8B2U2 whole entry, looked up): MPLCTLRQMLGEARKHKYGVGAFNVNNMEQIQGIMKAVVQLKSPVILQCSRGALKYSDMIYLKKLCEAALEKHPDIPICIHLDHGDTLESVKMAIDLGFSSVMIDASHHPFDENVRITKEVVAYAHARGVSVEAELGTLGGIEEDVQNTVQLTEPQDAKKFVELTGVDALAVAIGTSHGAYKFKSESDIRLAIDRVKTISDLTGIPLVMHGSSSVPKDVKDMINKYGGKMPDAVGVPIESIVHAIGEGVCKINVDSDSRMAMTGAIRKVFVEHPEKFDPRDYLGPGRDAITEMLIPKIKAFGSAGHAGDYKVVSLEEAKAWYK
Source text: NIH Chemical Genomics Center [NCGC]
NIH Molecular Libraries Probe Production centers Network [MLPCN]
Assay Provider: Osnat Herzberg, University of Maryland
The objective of this project is to obtain compounds that inhibit Giardia lamblia growth. G. lamblia is a human pathogen which afflicts impoverished nations; it is the most common cause of outbreaks of diarrhea in the United States. During the course of our study of potential drug targets in Giardia, we have identified the Class II (Zn2+ functions in electrophilic catalysis) fructose-1,6-bisphosphate aldolase (FBPA) as an excellent candidate for drug targeting. FBPA is a key glycolytic pathway enzyme, essential for G. lamblia survival. The human FBPA belongs to the Class I aldolases, which have a different substrate binding site structure and a radically different catalytic mechanism (employing a lysine-Schiff base intermediate). Therefore, affinity-based or mechanism-based inhibitors of the Giardia FBPA are expected not to interfere with the catalytic function of the human FBPA.
A glyceraldehyde-3-phosphate dehydrogenase/triose phosphate isomerase/NAD/arsenate coupled assay was adapted to the 1536-well HTP format for use in the primary screen. This was done by coupling it to a diaphorase/resazurin/resorufin reaction that can be monitored by fluorescence (excitation, 544 nm; emission, 590 nm). Compounds identified in this screen will be further evaluated by coupling the glycerol-3-phosphate/triose phosphate isomerase/NADH assay to a phenazine methosulfate/tetranitroblue tetrazolium color reaction. False positives due to the dehydrogenases and diaphorase inhibition will be eliminated, and selectivity assay will triage inhibitors of mammalian triose phosphate isomerase and the Class I FBPA. G. lamblia FBPA inhibitors identified by the in vitro analyses will be examined for growth inhibition of Giardia trophozoites, and for cytotoxicity in human cells.
The present assay was used to confirm hits from the primary screen.
Step,Parameter,Value,Description
1,Enzyme reagent,2 uL,40 nM FBPA w/ 30uM ZnCl2
2,Compound,23 nL,3.68 nM-57.5 uM final concentration
3,Time,10 min,RT Incubation
4,Substrate/detection Reagent,2 uL,Substrate + enzyme coupling system + AmpLite Red kit
5,Time,20 min,RT Incubation
6,Detector,525 nm/598 nm (Fluorescence),ViewLux Fluorescence Read (Read 1)
1,Medium-binding black solid-bottom Kalypsys plates. FRD or Kalypsys dispenser, 2 uL of FBPA enzyme. Bottle kept at 4C.
2,Compound Library (10 mM ,1:5 dilution). Pin-transferred for a [final] range of 3.68 nM-57.5 uM.
4,FRD or Kalypsys dispenser, 2 uL of reaction mixture. Bottle kept at 4C and covered in foil to protect from light.
6,ViewLux Protocol 1194; Excitation filter wheel A (525/20 Pol; BODIPY TMR FP), Emission filter wheel B (598/25 S; BODIPY TMR FP S).
Keywords: Fructose-bisphosphate aldolase, FBPA , Giardia lamblia , Giardia, HTS, Inhibitors

outcome, inactive:
CN(C)CCOc1ccc(Cl)cc1C(C)(C)C, O=C(O)Cn1c(Cc2ccccc2)nc2ccccc21, COc1cc(CN2CCN(Cc3ccc(C)cc3)CC2)c([N+](=O)[O-])cc1OC, COc1ccccc1CN1CCN(Cc2cc(OC)c(OC)cc2OC)CC1, CN1CCCc2cc(C#N)c(=O)[nH]c21, Cc1cccc(-c2nnc(SCC(=O)O)n2Cc2ccccc2)c1, COc1ccc(CN2CCN(Cc3ccc(OC)c(OC)c3OC)CC2)cc1, Cc1cc(C)c2c(=O)[nH]c(SCC(=O)Nc3ccc(Br)cc3)nc2n1, Cc1nc2ccc(NC(=S)N3CCC(C)CC3)cc2nc1C, Cc1cnc(NC(=O)c2ccccn2)s1, O=c1nc(N/N=C/c2ccco2)cn[nH]1, O=[N+]([O-])c1cc([N+](=O)[O-])c2cccnc2c1O, CCc1ccc2c(c1)C1(NN=C(c3ccccc3)S1)C(=O)N2 (stereo not given), O=C(Nc1ccccc1Cl)O/N=C(/c1ccccc1)c1ccccn1, O=C(N/N=C/c1ccccn1)c1cccnc1, Oc1[nH]c2ccc(Br)cc2c1N=Nc1nn[nH]n1, Cn1nnc(NC(=S)NC(=O)c2ccccc2)n1, CCN1CCc2c(C#N)c(NCc3ccccc3)nc(NCCO)c2C1, COc1ccc(Cl)cc1C(=O)NNC(=O)c1nc2nc(C)cc(C)n2n1, Cc1csc(NC(=O)CN2CCCCCC2)n1, CCN(CC(=O)Nc1ccc(S(=O)(=O)N2CCCC2)cc1)CC(=O)Nc1cccc(OC)c1, C=CCNC(=S)/N=c1/ccccn1Cc1ccccc1, O=C(Nc1nnc(-c2ccco2)o1)c1ccc(S(=O)(=O)N2CCOCC2)cc1, Cc1cc(C)n(-c2ccc(Cl)c(C(=O)O)n2)n1, CC(C)(c1ccccc1)c1ccc(OCCN2CCCC2)cc1, COc1ccc(N=Nc2c(-c3ccc(OC)cc3)[nH]oc2=O)cc1, Cc1ccc(S(=O)(=O)NNC(=S)NC(C)(C)C)cc1, O=[N+]([O-])c1ccc2nc(-c3ccccn3)[nH]c2c1, Cc1ccc(C(=O)Nc2nnc(C3=COCCO3)o2)cc1C, CSc1n[nH]c(=S)n1N, Clc1cccc(CN2COc3c(cc(Cl)c4cccnc34)C2)c1, CC(=O)NC1CCN(CC(=O)Nc2nccs2)CC1, O=C(CSc1cccc[n+]1[O-])c1ccc(-c2ccccc2)cc1, COCCN(C(=S)Nc1ccccc1OC)C1CCN(C(C)C)CC1, O=C(CN1CCN(Cc2ccccc2)CC1)Nc1ccc(F)c(F)c1, Cc1cc(C)nc(N/N=C/c2ccc([N+](=O)[O-])o2)n1, CCN(CC(=O)NC(=O)NCc1ccccc1)Cc1nc2ccccc2c(=O)[nH]1, Cc1nnc(SCC2=C(C(=O)O)N3C(=O)C(NC(=O)Cn4nc(C)c(Cl)c4C)C3SC2)s1 (stereo not given), CN1C(=O)/C(=C\c2ccc(-c3ccccc3)o2)SC1=S, Oc1ccc2ccccc2c1N=Nc1nccs1

Reference: PubChem BioAssay (NCATS)
